# Bioassay records: PubChem BioAssay, several laboratories
# Shown are actives, neighbours in structure and some others; about 1.8% of the full set was active somewhere.
# bovine MsrA act – activators of bovine methionine sulfoxide reductase A; purified bovine MsrA, absorbance read-out; activation, % at 10.6 µM; actives 0.3% (n = 360,000); AID 602163; in the data active = activation above about 7.5%;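 also: 0% = vehicle and 100% = reference activator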
# MsrA inhibitor – bovine MsrA inhibition; inhibition, % at 15.5 µM; purified bovine MsrA, absorbance read-out; actives 0.75% (n = 360,000); in the data active = inhibition above about 4.5%;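 also: 0% = vehicle wells with enzyme and 100% = reference inhibitor wells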
# GC-A act – GC-A (human) enzyme activation; P16066; HEK293 GC-A cells, cGMP TR-FRET, EC30 ANP; 0% at EC30 ANP, 100% saturating ANP; activation, % at 10 µM; actives 0.14% (n = 370,000); in the data active = activation above about 40%
# HTR2A ag – agonists of mouse serotonin 5-HT2A receptor (HTR2A) | CHO-K1 mHTR2A beta-arrestin complementation, luminescence; percent of 30 µM serotonin response | actives 0.66% (n = 360,000) | activation, % at 7.6 µM;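 active = activation above a run cutoff, the mean activation of all tested compounds plus 3 SD, cut at about 14% in these data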;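 also: 0% = plate median of compound wells and 100% = 30 µM serotonin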
# NPR2 activator – GC-B (human) receptor activation. HEK293-GC-B cells, CNP EC30, cGMP TR-FRET; 0% at EC30 CNP, 100% saturating CNP. activation, % at 10 µM. actives 0.11% (n = 370,000). AID 1920062;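 active = activation at 10 µM reaching about 35% in either raw or pattern-adjusted values, limit read from the data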
# Target sequence (P20594 whole entry, looked up): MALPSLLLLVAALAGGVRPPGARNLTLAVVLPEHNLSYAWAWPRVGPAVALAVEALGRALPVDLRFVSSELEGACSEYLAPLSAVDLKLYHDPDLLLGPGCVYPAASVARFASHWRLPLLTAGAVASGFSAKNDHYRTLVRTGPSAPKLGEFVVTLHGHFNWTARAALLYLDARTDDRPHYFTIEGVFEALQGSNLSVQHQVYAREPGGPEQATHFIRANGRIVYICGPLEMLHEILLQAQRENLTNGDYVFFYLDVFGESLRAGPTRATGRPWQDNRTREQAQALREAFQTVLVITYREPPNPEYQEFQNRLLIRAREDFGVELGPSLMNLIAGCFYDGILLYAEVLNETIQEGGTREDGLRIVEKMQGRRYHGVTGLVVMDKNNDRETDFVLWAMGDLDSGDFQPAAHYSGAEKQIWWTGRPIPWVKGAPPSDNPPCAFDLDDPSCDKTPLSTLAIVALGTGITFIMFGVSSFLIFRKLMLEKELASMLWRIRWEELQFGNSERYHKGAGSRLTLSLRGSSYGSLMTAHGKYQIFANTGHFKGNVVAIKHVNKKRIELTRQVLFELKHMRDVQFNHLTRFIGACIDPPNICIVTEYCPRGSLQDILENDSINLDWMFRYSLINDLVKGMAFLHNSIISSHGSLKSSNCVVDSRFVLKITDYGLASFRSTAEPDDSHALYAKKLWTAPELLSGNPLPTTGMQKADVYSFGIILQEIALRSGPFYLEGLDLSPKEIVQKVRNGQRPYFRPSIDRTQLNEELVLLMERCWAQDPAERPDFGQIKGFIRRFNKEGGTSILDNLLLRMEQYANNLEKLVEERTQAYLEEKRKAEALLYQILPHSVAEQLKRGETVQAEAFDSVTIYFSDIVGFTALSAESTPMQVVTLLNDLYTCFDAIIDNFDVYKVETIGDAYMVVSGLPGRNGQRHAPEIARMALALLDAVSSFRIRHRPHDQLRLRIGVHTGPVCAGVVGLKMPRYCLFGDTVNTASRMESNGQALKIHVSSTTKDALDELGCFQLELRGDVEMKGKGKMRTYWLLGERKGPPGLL
# MOR ag counter – OPRM1 agonism in mouse HTR2A counterscreen; shares compounds with HTR2A ag; U2OS OPRM1 beta-arrestin PathHunter, luminescence; DMSO 0%, DAMGO 9.3 µM 100%; activation, % at 9.3 µM; actives 5.3% (n = 2,300); AID 624380;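 active = mean activation above the mean of DMSO-only wells plus 3 SD, cut at about 0.5% in these data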
# HTR2A ag conf – mouse HTR2A agonism confirmed; CHO-K1 PathHunter beta-arrestin recruitment, luminescence; DMSO 0%, 30 µM serotonin 100%; AID 624381; shares compounds with HTR2A ag; activation, % at 7.6 µM; actives 19% (n = 2,300);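 active = mean activation across triplicates above the hit threshold derived in the original primary screen, cut at about 15% in these data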
# * = called active by the depositor; . = not tested or not shown.
SMILES,bovine MsrA act,MsrA inhibitor,GC-A act,HTR2A ag,NPR2 activator,MOR ag counter,HTR2A ag conf
O=C(/C=C/c1ccc2c(c1)OCO2)c1c(O)n(CCc2ccccc2)c(=O)[nH]c1=O,-4,0,0,5,-7,.,.
O=[N+]([O-])c1ccc(N2CCNCC2)cc1Sc1ccccn1,-10,1,-3,25*,1,-1,10
Cc1ccc(CC(=O)N2CCN(Cc3ccccc3)CC2)cc1,-3,1,3,4,3,.,.
C[C@H]1CN([C@@H](C)CO)C(=O)CCCn2nncc2CO[C@H]1CN(C)C(=O)Oc1ccc2ccccc2c1,-4,-2,4,1,0,.,.
ClCCN(CCCl)c1ccc(C=Cc2ccncn2)cc1,-5,1,-1,6,-6,.,.
CSCCC(c1nnnn1-c1ccc2c(c1)OCCO2)N1CCC2(CC1)C(=O)NCN2c1ccccc1 (stereo not drawn),0,0,-7,-1,-2,.,.
CC1=C[C@@H]2c3cccc4[nH]cc(c34)C[C@H]2N(C)C1,1,0,2,28*,-11,0.8*,144*
CC(=O)OC(C)(C)/C=C/C(=O)C(C)(O)C1[C@H](O)C[C@@]2(C)C3CC=C4C(CC[C@@H](O)C4(C)C)[C@]3(CO)C(=O)C[C@]12C (stereo partly drawn),1,0,-50,25*,-15,0,4
CCCCc1ccc2[nH]cc(CCN)c2c1,0,-1,-6,26*,-3,0,50*
COC(=O)C1=C(c2ccc(OCc3ccccc3)cc2)C[C@@H]2CC[C@H]1N2C(=O)NC1CCN(Cc2ccccc2)CC1,-6,.,.,-12,.,.,.
CC1[C@H]2Cc3ccc(O)cc3[C@]1(C)CCN2CCc1ccccc1 (stereo partly drawn),3,-1,-14,-1,-10,.,.
Clc1cccc(N2CCNCC2)c1,-6,1,-4,25*,-5,-1,7
COc1ccc(CCNCc2ccsc2)cc1OC,-5,1,0,19*,4,-1,10
Fc1ccc(CCNCc2cccc(Cl)c2)cc1,-5,3,-22,24*,-15,0,7
CCC(=NCCc1c[nH]c2ccccc12)c1c(O)n(-c2ccc(C)cc2)c(=O)[nH]c1=O,-9,0,-6,-3,-4,.,.
C[C@@H]1O[C@@H](O[C@@H]2C=C3CCC4C(CC[C@]5(C)[C@@H](c6ccc(=O)oc6)CC[C@]45O)[C@@]3(C)CC2)[C@H](O)[C@H](O)[C@H]1O (stereo partly drawn),-9,0,3,16*,3,7.7*,28*
O=C(NCP(=O)(Oc1ccccc1)Oc1ccccc1)OCc1ccccc1,-7,0,-2,-2,-2,.,.
ClCCN(CCCl)c1ccc(C2=NCCc3ccccc32)cc1,0,0,-6,0,-3,.,.
CS(=O)(=O)N1Cc2cc(Br)ccc2-n2nncc2C1,.,0,1,.,1,.,.
O=c1c2ccccc2nc(Cc2cccc([N+](=O)[O-])c2)n1-c1ccc(O)cc1,1,-1,-3,6,-8,.,.
O=C(NCc1cccnc1)C(Cl)(Cl)Cl,-4,0,0,24*,3,-1,-4
COP(=O)(OC)C(NC(=O)/C=C/c1ccccc1)C(Cl)(Cl)Cl (stereo not drawn),-6,1,1,19*,0,-1,-2
Oc1ccc(-[n+]2c(-c3ccccc3)cc(-c3ccccc3)cc2-c2ccccc2)cc1,-13,1,-1,21*,1,0.5*,16*
C[C@]12CC[C@H](O)CC1=CCC1C2CC[C@@]2(C)C1C[C@@H](O)[C@@H]2O (stereo partly drawn),-5,0,-1,1,-2,.,.
CCOC(=O)c1cc2c(cn1)[C@@H](CCO)NC2,0,-1,4,-1,1,.,.
SMILES,bovine MsrA act,MsrA inhibitor,GC-A act,HTR2A ag,NPR2 activator,MOR ag counter,HTR2A ag conf
O=C1c2ccccc2-n2nnc(-c3ccccc3)c2C2c3cc(Br)ccc3CCN12 (stereo not drawn),-2,-1,-1,16*,1,0,0
CC(C)(C)OC(=O)NCCCCC(N)[P+](=O)O (stereo not drawn),.,.,2,.,0,.,.
CN1CCN(c2ccc([N+](=O)[O-])c(N)c2)CC1,-4,0,0,-4,0,.,.
CC(C)N1CCOC(c2ccc(O)c(O)c2)C1 (stereo not drawn),-5,-1,-1,35*,4,-1,113*
CCC(NC(=O)OCc1ccccc1)P(=O)(Oc1ccccc1)Oc1ccccc1 (stereo not drawn),.,.,-2,.,-11,.,.
CCOc1cccc(CNCCc2c(C)[nH]c3ccc(OC(F)(F)F)cc23)c1O,0,-2,-60,27*,-20,1.2*,22*
COc1c2c(cc3c1OCO3)CCN(C)C2,-2,1,1,18*,1,-1,53*
CCOC(=O)CNC(=O)N1Cc2cc(Br)ccc2-n2nncc2C1,.,0,2,.,2,.,.
O=C(Cc1ccc(Br)cc1)N1CCN(Cc2ccccc2)CC1,-11,-1,-10,21*,-12,-1,4
COc1ccc(CCNCc2cccn2C)cc1,1,0,-4,28*,2,0.5*,17*
O=C(NN=Cc1ccc(N(CCCl)CCCl)cc1Cl)c1cccnc1,-3,2,-1,-9,-4,.,.
O=C(O)C(Cl)(Cl)Cl,2,-1,4,23*,4,0,4
Clc1ccccc1CN1CCN(c2ccccc2)CC1,-4,0,-1,27*,3,0,53*
Clc1ccc2sc(C3CCNCC3)nc2c1,-5,0,2,38*,-4,-1,15*
COC(=O)C1=C(c2ccc(-c3ccccc3)c(F)c2)C[C@@H]2CC[C@H]1N2C(=O)NC1CCCCC1,-3,0,-4,6,-3,.,.
N#CC1c2ccccc2-n2nncc2CN1C(=O)c1cccnc1 (stereo not drawn),.,.,2,.,8,.,.
COc1ccc(CCNCc2ccc(F)cc2)cc1OC,-6,0,0,-1,-4,.,.
O=C(O)c1cc2ccccc2n1C1CCN(Cc2ccccc2)CC1,.,.,0,.,3,.,.
Cc1ccc2nc(-c3ccc(CN4CCC(n5nnc6ccccc65)CC4)cc3)c(-c3ccccc3)nc2c1,.,1,0,.,13,.,.
CCC(C)C(NC(=O)CCCNC(=O)CCC(=O)OC1O[C@H]2OC3(C)CC[C@H]4[C@H](C)CCC(C1C)C24OO3)C(=O)O (stereo partly drawn),-1,-1,-2,21*,-3,0.6*,-4
CCC(C)N1CCN(C(=O)Cc2ccccc2)CC1 (stereo not drawn),-1,1,10,20*,4,0,4
